Measurements taken from the supplement of paper PMC3334620.
Whole data set: some 33,000 sequences, median “E-score (-0.5 to 0.5)” near -0.016, cut for the highest 2% near 0.31. The sample as a whole holds a higher share of the highest values than the screen did.

What follows are sequences tested against Cst6 (UniProt P40535) (assay: PBM E-score (8-mer binding enrichment) (E-score (-0.5 to 0.5)); higher = stronger / more preferred TF binding). Settings: protein concentration: 200 nM; construct: GST-DNA-binding domain.
UniProt P40535, sequence (P40535 whole entry, the tested form may be a part): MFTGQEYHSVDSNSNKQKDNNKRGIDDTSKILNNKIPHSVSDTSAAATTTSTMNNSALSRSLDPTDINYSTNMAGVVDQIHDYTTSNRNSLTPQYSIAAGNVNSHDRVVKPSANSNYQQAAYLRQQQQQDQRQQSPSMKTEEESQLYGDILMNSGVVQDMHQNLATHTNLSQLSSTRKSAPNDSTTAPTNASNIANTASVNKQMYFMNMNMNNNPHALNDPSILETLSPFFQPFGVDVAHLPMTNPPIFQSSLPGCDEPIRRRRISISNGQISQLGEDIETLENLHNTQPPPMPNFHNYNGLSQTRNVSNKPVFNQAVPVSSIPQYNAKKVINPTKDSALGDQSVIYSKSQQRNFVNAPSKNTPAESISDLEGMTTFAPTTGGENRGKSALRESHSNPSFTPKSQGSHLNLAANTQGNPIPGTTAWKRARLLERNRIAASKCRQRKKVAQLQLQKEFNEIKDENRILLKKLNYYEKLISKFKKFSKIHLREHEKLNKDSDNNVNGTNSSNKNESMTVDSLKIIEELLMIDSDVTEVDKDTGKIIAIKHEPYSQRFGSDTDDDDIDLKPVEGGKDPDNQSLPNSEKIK
Experimental: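 Universal 'all 10-mer' protein binding microarrays (Agilent AMADID 015681) probed with GST-tagged S. cerevisiae TFs (full-length or DBD) made by in vitro transcription/translation (PURExpress), about 100-200 nM. Bound TF was detected with fluorescent anti-GST. Each ungapped 8-mer (which stands for itself and its reverse complement) is scored by the PBM enrichment score (E-score), a modified Wilcoxon-Mann-Whitney statistic from -0.5 to +0.5, computed with the Universal PBM Analysis Suite. Scale: above 0.35 generally sequence-specific binding.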
For CGCCGTGA, the “PBM E-score” value was 0.221.
With GACGGGTA the “PBM E-score” value was -0.0938.
AATGATTC was tested, and the “PBM E-score” value was 0.225.
For AGATTACT, the “PBM E-score” value was 0.144.
For CCACGGCC, the “PBM E-score” value was -0.0591.
In the case of TGATGAAA, the “PBM E-score” value is reported as 0.289.
For ACGGCACA, the “PBM E-score” value was 0.327.
In the case of CAACCTTA, the “PBM E-score” value is reported as 0.0972.
ATATTAAA was tested, and the “PBM E-score” value was 0.355.
With CACTTACG the “PBM E-score” value was 0.351.
ATGGTGAG was tested, and the “PBM E-score” value was 0.0691.
CATGCAAA was tested, and the “PBM E-score” value was 0.142.
In the case of ATAATATA, the “PBM E-score” value is reported as 0.358.
AAACGTCA was tested, and the “PBM E-score” value was 0.463.
For AATAAGAA, the “PBM E-score” value was 0.312.
ATCATAAA was tested, and the “PBM E-score” value was 0.195.
With ACATCCGT the “PBM E-score” value was 0.0894.
In the case of CCGCCGGA, the “PBM E-score” value is reported as -0.149.
CCGTCAGA was tested, and the “PBM E-score” value was -0.0924.
CCTAATGC was tested, and the “PBM E-score” value was -0.0866.
In the case of TAACGTCA, the “PBM E-score” value is reported as 0.489.
For AAGACGGA, the “PBM E-score” value was 0.00374.
In the case of AACGGTTG, the “PBM E-score” value is reported as 0.0747.
In the case of ACCGTCCC, the “PBM E-score” value is reported as -0.173.
For TAACGTGA, the “PBM E-score” value was 0.284.
With AGTCAACG the “PBM E-score” value was -0.102.
With CTGTCACC the “PBM E-score” value was 0.0496.
In the case of ACTATATA, the “PBM E-score” value is reported as 0.316.
With GAATTCAC the “PBM E-score” value was 0.0689.
In the case of ATGCATCG, the “PBM E-score” value is reported as -0.00649.
For CACTAATA, the “PBM E-score” value was 0.211.
With CCGTATAC the “PBM E-score” value was -0.015.
With GGTCATAC the “PBM E-score” value was 0.151.
For CGACGACA, the “PBM E-score” value was -0.054.
With CGGAGATC the “PBM E-score” value was -0.205.
With GATATGAC the “PBM E-score” value was 0.273.
CGCATACC was tested, and the “PBM E-score” value was 0.117.
In the case of CTGATGAA, the “PBM E-score” value is reported as 0.0772.
CGATGTAA was tested, and the “PBM E-score” value was 0.117.
In the case of ATCCTATC, the “PBM E-score” value is reported as -0.0914.
GAAGCTGC was tested, and the “PBM E-score” value was -0.117.
With AGAACAAT the “PBM E-score” value was 0.25.
For GCTAGTAA, the “PBM E-score” value was 0.0344.
In the case of ATTTGTTA, the “PBM E-score” value is reported as 0.22.
In the case of TCATAACA, the “PBM E-score” value is reported as 0.311.
With GACTTAAC the “PBM E-score” value was -0.167.
For CGGTGCAA, the “PBM E-score” value was -0.202.
ATTCGATC was tested, and the “PBM E-score” value was 0.153.
ATTGCTCA was tested, and the “PBM E-score” value was 0.192.
AGTACGTG was tested, and the “PBM E-score” value was -0.125.
For ATTAAATC, the “PBM E-score” value was 0.212.
AAGGCGTA was tested, and the “PBM E-score” value was 0.0577.
AGTGACCC was tested, and the “PBM E-score” value was -0.164.
For AACGTCCT, the “PBM E-score” value was -0.0138.
CTTTAGGA was tested, and the “PBM E-score” value was -0.0677.
In the case of CCAGTTCA, the “PBM E-score” value is reported as 0.0369.
For AACATCAT, the “PBM E-score” value was 0.378.
AGGGACGA was tested, and the “PBM E-score” value was 0.0201.
With CGGATGAG the “PBM E-score” value was -0.135.
For GACATTTA, the “PBM E-score” value was 0.115.
With AAGAGGAC the “PBM E-score” value was -0.249.
With ACGTCACG the “PBM E-score” value was 0.49.
For CGTTGTCC, the “PBM E-score” value was 0.126.
For GTCTCCAA, the “PBM E-score” value was -0.00606.
For ACTGTCAC, the “PBM E-score” value was 0.141.
For AATGTCAC, the “PBM E-score” value was 0.308.
In the case of AAGATGAG, the “PBM E-score” value is reported as -0.0416.
In the case of ACTCGTCC, the “PBM E-score” value is reported as -0.094.
In the case of CCTTACCA, the “PBM E-score” value is reported as -0.119.
In the case of ATTTGTGA, the “PBM E-score” value is reported as 0.146.
CAGGCGTC was tested, and the “PBM E-score” value was -0.00038.
In the case of ATGCGTCC, the “PBM E-score” value is reported as -0.213.
In the case of TAATATAA, the “PBM E-score” value is reported as 0.358.
In the case of GGGGTAAA, the “PBM E-score” value is reported as 0.0414.
AGTGCAGC was tested, and the “PBM E-score” value was -0.108.
In the case of ATCTGCTG, the “PBM E-score” value is reported as 0.0566.
For CCGTATGA, the “PBM E-score” value was 0.226.
For AACTTCCA, the “PBM E-score” value was -0.178.
With CTTCGTCA the “PBM E-score” value was 0.336.
With AAGTTCAC the “PBM E-score” value was -0.0134.
AGGCGCCA was tested, and the “PBM E-score” value was 0.0572.
With AGATGACT the “PBM E-score” value was 0.0398.
AACTGCCG was tested, and the “PBM E-score” value was 0.114.
For CCGATGAG, the “PBM E-score” value was -0.087.
With TACCGACA the “PBM E-score” value was 0.075.
With CAGATGAC the “PBM E-score” value was 0.383.
For CTGACGTC, the “PBM E-score” value was 0.482.
ATAAATAG was tested, and the “PBM E-score” value was 0.135.
CCGTCGGA was tested, and the “PBM E-score” value was -0.114.
For CATACGTC, the “PBM E-score” value was 0.405.
With CAGTGCAA the “PBM E-score” value was 0.0823.
For AATCCACC, the “PBM E-score” value was -0.121.
For ACGGCTCC, the “PBM E-score” value was 0.256.
For CAAACTTC, the “PBM E-score” value was 0.177.
With GGAAGGCC the “PBM E-score” value was -0.136.
With AGCTTTAA the “PBM E-score” value was 0.127.
CACGTATG was tested, and the “PBM E-score” value was 0.204.
In the case of ACTATATG, the “PBM E-score” value is reported as 0.0805.
CGTATTTA was tested, and the “PBM E-score” value was 0.358.
With AGGGCATA the “PBM E-score” value was 0.0409.
For CAGCGGTA, the “PBM E-score” value was 0.0522.
In the case of AAGGATGA, the “PBM E-score” value is reported as 0.0593.
In the case of GTCAGTGA, the “PBM E-score” value is reported as 0.308.
In the case of AGTTGCGA, the “PBM E-score” value is reported as 0.0793.
TCGCCAGA was tested, and the “PBM E-score” value was -0.0255.
In the case of AACCTTAG, the “PBM E-score” value is reported as -0.158.
For CTCTCAAG, the “PBM E-score” value was -0.14.
ACGACACG was tested, and the “PBM E-score” value was 0.0167.
ATTGACGC was tested, and the “PBM E-score” value was 0.265.
CCTGGGGA was tested, and the “PBM E-score” value was -0.402.
In the case of CCAATGAC, the “PBM E-score” value is reported as 0.314.
In the case of AAATTACG, the “PBM E-score” value is reported as 0.336.
CGACTACC was tested, and the “PBM E-score” value was -0.363.
For CGGGGCTC, the “PBM E-score” value was -0.307.
In the case of GAACGTCA, the “PBM E-score” value is reported as 0.442.
In the case of GGCGATTA, the “PBM E-score” value is reported as 0.188.
With ATTTAAAA the “PBM E-score” value was 0.258.
With AAGCTCAC the “PBM E-score” value was -0.167.
For ATCGTCAA, the “PBM E-score” value was 0.223.
In the case of ATTTCCAG, the “PBM E-score” value is reported as 0.0306.
In the case of CATTTCCA, the “PBM E-score” value is reported as 0.143.
With AAAGGCCA the “PBM E-score” value was -0.109.
For GGCATCAC, the “PBM E-score” value was 0.227.
With GACGTCCC the “PBM E-score” value was 0.016.
For CCCTAACA, the “PBM E-score” value was 0.127.
In the case of CAAACTCA, the “PBM E-score” value is reported as 0.0635.
For AATTATTA, the “PBM E-score” value was 0.321.
In the case of AATATTGT, the “PBM E-score” value is reported as 0.306.
For AAACGGCT, the “PBM E-score” value was 0.105.
In the case of ACGAAACT, the “PBM E-score” value is reported as 0.0946.
With CTCAGTGA the “PBM E-score” value was 0.0623.
For CCACGTCC, the “PBM E-score” value was -0.214.
In the case of AATTACCC, the “PBM E-score” value is reported as 0.0706.
With ACAATAGC the “PBM E-score” value was -0.178.
For ACATCATC, the “PBM E-score” value was 0.462.
CTCACGTC was tested, and the “PBM E-score” value was 0.14.
CACGTAAC was tested, and the “PBM E-score” value was 0.262.
With AACGTCGT the “PBM E-score” value was 0.0196.
With CTGTAATA the “PBM E-score” value was 0.108.
GATCATCA was tested, and the “PBM E-score” value was 0.163.
In the case of CAATGACA, the “PBM E-score” value is reported as 0.341.
ATGACTCC was tested, and the “PBM E-score” value was 0.0246.
For GATGACGC, the “PBM E-score” value was 0.473.
In the case of AGAATGAC, the “PBM E-score” value is reported as 0.354.
ACTCACGA was tested, and the “PBM E-score” value was -0.053.
For GCTCAATA, the “PBM E-score” value was 0.0653.
In the case of GGAGCATA, the “PBM E-score” value is reported as -0.00076.
ACGATGAA was tested, and the “PBM E-score” value was 0.154.
In the case of CCTGCACA, the “PBM E-score” value is reported as -0.179.
With GCTCCGCC the “PBM E-score” value was -0.185.
With CATCATTC the “PBM E-score” value was 0.223.
With CACGTCAC the “PBM E-score” value was 0.489.
In the case of ACCAGCAT, the “PBM E-score” value is reported as -0.104.
In the case of ATTAAAAC, the “PBM E-score” value is reported as 0.213.
AGCTGCGA was tested, and the “PBM E-score” value was -0.198.
With CCTCGAAA the “PBM E-score” value was 0.0797.
CGTTAGAA was tested, and the “PBM E-score” value was 0.101.
In the case of AACCATCC, the “PBM E-score” value is reported as -0.0939.
In the case of ATGTATGG, the “PBM E-score” value is reported as 0.0177.
In the case of ACGCCGTG, the “PBM E-score” value is reported as 0.383.
ACGATGAT was tested, and the “PBM E-score” value was 0.206.
With ACGGATAC the “PBM E-score” value was 0.115.
With AATACGTC the “PBM E-score” value was 0.323.
In the case of ACACCACG, the “PBM E-score” value is reported as -0.0337.
In the case of GCAGTGAC, the “PBM E-score” value is reported as 0.17.
In the case of GGGAAAAC, the “PBM E-score” value is reported as -0.0343.
With ACTGATGA the “PBM E-score” value was 0.173.
In the case of CGTCACTA, the “PBM E-score” value is reported as 0.459.
With GTAGCGAC the “PBM E-score” value was -0.304.
In the case of CAATGCGA, the “PBM E-score” value is reported as 0.136.
For AATCATTA, the “PBM E-score” value was 0.28.
In the case of ACCATCTA, the “PBM E-score” value is reported as -0.207.
